# Source: PubChem (National Center for Advancing Translational Sciences (NCATS))
# AmpC detergent = blocks E. coli AmpC beta-lactamase in detergent assay | AmpC hydrolysis of nitrocefin, absorbance 480 nm, 0.01% Triton | Potency, µM (titrated, usually from 114 µM), for the others: at the top dose activity change, negative = inhibition, most hits filed as inhibitors | P00811 | 370,000 tested, 0.041% active;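 also: potency is read from the fitted curve at half-maximal effect; 0% = no-compound wells and -100% = no-enzyme wells; nearly all actives have a fitted effect of over 25% in size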
# Target sequence (P00811 whole entry, looked up): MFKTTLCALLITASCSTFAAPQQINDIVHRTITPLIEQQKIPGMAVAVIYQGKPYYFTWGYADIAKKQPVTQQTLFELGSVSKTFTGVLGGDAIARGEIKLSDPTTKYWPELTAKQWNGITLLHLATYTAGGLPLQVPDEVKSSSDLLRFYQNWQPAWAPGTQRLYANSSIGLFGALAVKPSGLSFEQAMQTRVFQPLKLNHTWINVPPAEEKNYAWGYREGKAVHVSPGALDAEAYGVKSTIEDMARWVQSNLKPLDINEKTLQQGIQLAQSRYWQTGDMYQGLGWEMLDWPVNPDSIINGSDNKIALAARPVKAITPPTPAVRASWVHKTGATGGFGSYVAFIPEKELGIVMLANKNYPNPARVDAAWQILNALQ
#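 AmpC (5.3 nM in the dispensed reagent) in 20 mM phosphate pH 7.0 with 0.01% (detergent screen) or 0.0001% Triton X-100 was preincubated with compounds for 15 min at room temperature. Nitrocefin was then added from an 800 uM solution, and hydrolysis was followed at 480 nm.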
# AmpC no deterg = blocks E. coli AmpC beta-lactamase in detergent-free assay | P00811 | AmpC nitrocefin hydrolysis, absorbance 480 nm, 0.0001% Triton | Potency, µM (highest dose often 57.1 µM), without a hit: at the highest dose activity change, negative = inhibition, usual class: inhibitors | 330,000 tested, 0.52% active | AID 485341;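 also: potency is read from the fitted curve at half-maximal effect; plate controls were no compound for no effect and no enzyme for full effect; nearly all actives have a fitted effect of over 20% in size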
#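 AmpC (5.3 nM in the dispensed reagent) in 20 mM phosphate pH 7.0 with 0.01% (detergent screen) or 0.0001% Triton X-100 was preincubated with compounds for 15 min at room temperature. Nitrocefin was then added from an 800 uM solution, and hydrolysis was followed at 480 nm.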
# CHX counter = affects cycloheximide protein synthesis inhibition readout, counter-screen; AID 2314; 300,000 tested, 12% active; cell reporter, cycloheximide protein synthesis inhibition counterscreen; max response, %; in the data active = max response mostly above about 13%, no sharp cut-off; inactive = mostly below about 14%; also: read at 38.3 µM for the half of the compounds with a filed dose; 0% is about no effect
# NS1 inh = inhibitors of influenza NS1 protein function; Potency, µM (series often up to 46.1 µM), without a hit: at the top dose activity, positive = more growth; 270,000 tested, 0.4% active; calls by dose curve; also: potency is read from the fitted curve at half-maximal effect; actives are rising curves; nearly all actives have a fitted effect of over 50% in size
#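 A cell-based growth assay was used: compounds that relieve NS1-induced slow growth of budding yeast raise OD600. Assay medium was yeast nitrogen base with ammonium sulphate and -URA supplement, pH 6.0, with 2% galactose.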
# Shiga inhibitor = blocks Shiga toxin action in Vero cells; Vero cells, Shiga toxin protein synthesis inhibition reporter; inhibition, % at 38.7 µM; 290,000 tested, 9.2% active; AID 2315; in the data active = inhibition mostly above about 28%, no sharp cut-off; inactive = mostly below about 43%; also: 0% is about no effect
# The depositor's hits bear a star; i = inactive; ? = inconclusive; . = not tested or not shown; + = active, no number; [ ] = dose if it differs, or a comment. Only a selection was taken, and hits are over-represented in it overall. Unless noted, calls follow the shape of the dose curve; as a rule, active = well fitted curve in the direction sought with a large enough effect; inconclusive = small, poorly fitted or top-dose-only effect, or another doubt; inactive = no such curve, though single readings can be large; an effect the other way counts as inactive or inconclusive.
SMILES,AmpC detergent,AmpC no deterg,CHX counter,NS1 inh,Shiga inhibitor
Cc1ccc(Cn2c(SCC(=O)NCc3ccco3)nc3ccsc3c2=O)cc1,-9%,-59%,27*,-5%,42
Cc1cccc(NC(=O)c2cccs2)n1,-5%,-3%,38*,-15%,78*
O=C(NCCC(=O)N1CCC2(CC1)NCCc1[nH]cnc12)c1ccc(F)c(F)c1,-2%,-20%,-2,-11%,-2
Cc1nc(-n2nc(C)c(Cc3ccccc3Cl)c2C)sc1C(=O)N1CCCCC1C (stereo unspecified),24%,.,.,.,.
Nc1nc(-c2ccc(NC(=O)c3ccco3)cc2)cs1,2%,-33%,17*,-1%,40*
CC(C)c1ccc(NC(=O)Cc2ccc(NC(=O)N3CCCCc4ccccc43)cc2)cc1,4%,.,.,.,.
CC(C)(C)c1cnnn1-c1ccc(/C=N/Nc2ccc([N+](=O)[O-])cc2)cc1,-7%,-23%,-1,-4%,-13
COc1ccccc1CNC(=O)C1CCN(S(=O)(=O)c2ccc3c(c2)CCCN3C(C)=O)CC1,6%,.,.,.,.
O=[N+]([O-])c1cccc(/C([O-])=C(/C(=S)Nc2ccccc2)[n+]2ccccc2)c1,2%,1%,80*,?,+
O=C(COC(=O)c1ccc(Cl)s1)c1ccc[nH]1,?,-19%[11.4 µM],27*,.,73*
O=C(N/N=C/c1cn(-c2cccs2)nc1-c1ccccc1)c1ccc(O)cc1,-1%,?,45*,16%,+
COc1ccccc1-c1cc(C(=O)Nc2c(C)nn(Cc3ccc(Cl)cc3)c2C)no1,21%,.,.,.,.
CCOC(=S)SCC(=O)Nc1nc(C)c(C)s1,-1%,10µM*,24*,-42%,49*
CCC(C)c1ccc(NC(=S)NN2CCOCC2)cc1 (stereo unspecified),0%,17%,42*,4%,87*
Cc1cc(C(=O)CN2CCC(C)CC2)c(C)n1-c1ccccc1F,-4%,-13%,2,-5%,-5
CCOC(=O)N1CCN(Cc2nc3cc(NC(=O)C(C)C)ccc3n2CC)CC1,-7%,18%,-3,0%,-4
COc1ccc(CNC(=O)CCCc2nnc3n(C(C)C)c(=O)c4sccc4n23)cc1,-6%,.,.,.,.
CCOC(=O)C1Oc2ccccc2C(c2ccc(C)cc2)=C1C(=O)OC (stereo unspecified),.,19%,19*,.,i
COc1ccc(-c2cc(C(=O)NN)n(-c3ccccc3)n2)cc1,2%,-21%,25*,19%,78*
CCN(CC)c1ccc(NC(=O)CCS(=O)(=O)c2ccc3c(c2)oc(=O)n3C)c(C)c1,1%,.,.,.,.
COc1cc(/C=N/NC(=O)c2cccnc2)ccc1OC(=O)c1ccco1,2%,-14%,-1,0%,13
Cc1ccc(C(=O)Nc2ccc(NC(=O)c3ccco3)c(C)c2)cc1,-5%,-23%,31*,-3%,49*
COc1cccc(/C=N/NC(=O)c2cc(-c3cccn3C)n[nH]2)c1,-14%,13µM*,10,16%,21
Cc1ccc(N2C(=O)[C@@H]3[C@H](C2=O)[C@H]2C=CC=NN2[C@@H]3C(=O)Nc2ccccc2)cc1,1%,16%,16*,10%,15
CCOc1ccc(NS(=O)(=O)c2ccc(C(=O)N3CCN(C(C)=O)CC3)cc2)cc1,-2%,170%,3,6%,-3
SMILES,AmpC detergent,AmpC no deterg,CHX counter,NS1 inh,Shiga inhibitor
C/C(=N\Nc1nc2ccccc2[nH]1)c1ccccn1,-5%,-44%,28*,-138%,107*
N#CCc1nc(-c2cc3ccccc3oc2=O)cs1,1%,-38%,41*,.,51*
O=C(O)C1C2C=CC(C2)C1C(=O)Nc1ccc2c(c1)OCCO2 (stereo unspecified),-4%,-13%,80*,4%,113*
O=S(=O)(NCC1COc2ccccc2O1)c1ccccc1F (stereo unspecified),.,-29%,.,.,.
CCOC(=O)C1C(=O)C=C(Nc2ccccc2F)CC1c1ccccc1 (stereo unspecified),-2%,-15%,46*,-10%,54*
COc1cccc(C2C(C(=O)c3cc4ccccc4o3)=C(O)C(=O)N2c2cc(C)on2)c1OC (stereo unspecified),-2%,-42%,17,?,-16
Cc1[nH]n(-c2ccccc2)c(=O)c1C=NCc1ccncc1,-1%,-10%,11,8%,10
CCCOc1ccc(/C=C/C(=O)Nc2sc(C)c(C)c2C(=O)OCC)cc1OC,-9%,.,.,.,.
CC(CCOC1=NS(=O)(=O)c2ccccc21)NC(=O)C(=O)Nc1ccccc1 (stereo unspecified),3%,-34%,29*,-8%,65*
CCCC(=O)Nc1ccc(-c2csc(-c3cccnc3)n2)cc1,4%,-5%,11,-18%,44
